Bioassay records: PubChem BioAssay, National Center for Advancing Translational Sciences (NCATS)
A selection: hits, their analogues and other compounds. The true share with any hit is near 19%.
HT1080NT lethal: kills 2HG-producing HT-1080-NT fibrosarcoma cells; HT-1080-NT fibrosarcoma viability, CellTiter-Glo ATP luminescence, 48 h; Potency, µM (highest dose often 46.1 µM), inactives show at the highest dose activity, negative = less viability, most hits filed as cytotoxic; 360,000 tested, 1.6% active; AID 686970;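 note: NT is the 2HG producing partner of a matched IDH1 knockdown line; potency is the fitted concentration of half-maximal effect; 0% = DMSO-treated cells and -100% = media-only wells without cells; nearly all actives have a fitted effect of over 55% in size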
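Toxicity toward the 2HG-producing NT line was scored as %Activity, normalised to DMSO and no-cell wells, from CellTiter-Glo luminescence after 48 hours' treatment.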
TDP1 cell noCPT: qHTS for Inhibitors of human tyrosyl-DNA phosphodiesterase 1 (TDP1): qHTS in cells in absence of CPT | DT40 Tdp1-/- hTDP1 cells, no CPT, ATP luminescence, 48 h | Potency, µM (titrated, usually from 46.2 µM), for the others: at the highest dose activity change, negative = growth inhibition, hits mostly inhibitors | 420,000 tested, 15% active | AID 686978, 2013; note: potency is the fitted concentration of half-maximal effect; nearly all actives have a fitted effect of over 55% in size
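Seeded 400 DT40-hTDP1 cells/well (vehicle DMSO, no 20 nM CPT); pinned compounds; ≥48 hr at 37 °C; CellTiter-Glo luminescence as viability measure.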
ELG1 repair inh: blocks ELG1-dependent DNA repair in HEK293T cells | HEK293T ELG1-luciferase reporter, luminescence, 16 h; DNA damage induced by 5-fluorouridine | Potency, µM (highest dose often 46.1 µM), inactives show top-dose activity change, negative = inhibition, usual class: inhibitors | 330,000 tested, 2.3% active | AID 504467; note: potency is the fitted concentration of half-maximal effect; nearly all actives have a fitted effect of over 55% in size
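Quantitative HTS, concentration-response format. 2,000 cells/well co-treated with 5-fluorouridine and compound, 16 hr in 5% CO2 at 37 °C; ONE-Glo luminescence read after 30 min.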
HT1080 IDH1KD tx: kills HT-1080 cells with IDH1 knockdown; AID 686971; 360,000 tested, 2% active; Potency, µM (series often up to 46.1 µM), inactives show at the highest dose activity, negative = toxicity, most hits filed as cytotoxic; HT-1080 IDH1 knockdown viability, ATP luminescence, 48 h;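 note: potency is the fitted concentration of half-maximal effect; 0% = DMSO wells and -100% = cell-free medium wells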
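Viability of IDH1-knockdown HT-1080 fibrosarcoma cells was assessed by CellTiter-Glo after 48 h at 37 °C with titrated compound; concentration-effect curves were classified by fit quality and response size.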
TDP1 cell CPT: DT40-hTDP1 cell growth loss with CPT; chicken DT40 Tdp1-/-;hTDP1 cells + 20 nM CPT, ATP luminescence, 48 h; Potency, µM (highest dose often 46.2 µM), inactives show at the top dose activity change, negative = growth inhibition, hits mostly inhibitors; 420,000 tested, 12% active; AID 686979; note: potency is the fitted concentration of half-maximal effect; nearly all actives have a fitted effect of over 55% in size
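Chicken DT40 Tdp1-/- cells complemented with human TDP1, 400 cells/well, exposed to compounds plus 20 nM camptothecin for at least 48 h at 37 C; viability read as ATP content by CellTiter-Glo luminescence.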
IL1B secr inh: inflammasome signaling inhibition, IL-1 beta readout; THP-1 LPS/ATP IL-1B secretion, AlphaLISA, 16 h; active compounds read low; activity change, % at 57.5 µM; 360,000 tested, 4.7% active; AID 743279; in the data active = activity change below about -50%; inconclusive = mostly about -30% to -49%
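Secreted IL-1B measured by AlphaLISA bead assay after 16 h compound exposure of THP-1 cells; compounds (final up to 57.5 uM) added 1 h before LPS (250 ng/mL) and ATP (1.25 mM) stimulation; lower signal means less secretion.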
Numbers without * were called inactive; i = inactive; u = inconclusive; x = no result given. Unless noted, calls come from the whole dose curve; as a rule, active = well fitted curve in the direction sought with a large enough effect; inconclusive = small, poorly fitted or top-dose-only effect, or another doubt; inactive = no such curve, though single readings can be large; an effect the other way counts as inactive or inconclusive. Unless noted, % is set by controls: 0 for no effect and ±100 for the full control effect.

SMILES	HT1080NT lethal	TDP1 cell noCPT	ELG1 repair inh	HT1080 IDH1KD tx	TDP1 cell CPT	IL1B secr inh
COCCn1c(SCC(=O)Nc2cc(C)on2)nc2ccccc2c1=O	0%	u	u	15%	-9%	7
Cc1cc(NC(=O)CSc2nnc(CNC(=O)c3c(F)cccc3F)o2)no1	19%	24%	-2%	21%	19%	-3
COc1ccc(-n2nc3c(c2NC(=O)c2ccccc2S(=O)(=O)C(F)F)CS(=O)(=O)C3)cc1	7%	7%	0%	2%	-18%	i
CCOc1ccccc1NC(=O)CN1CCC(NC(=O)Nc2ccccc2)CC1	3%	u	-26%	-5%	u	16
O=C(c1cc2ccccc2oc1=O)N(c1ccc(Cl)cc1)C1C=CS(=O)(=O)C1 (stereo unspecified)	8%	u	-2%	10%	16µM*	0
CC(Sc1nnc(-c2ccccc2)c(-c2ccccc2)n1)C(=O)N1CCc2ccccc21 (stereo unspecified)	-11%	16µM*	-3%	-17%	u	-7
CCCNc1ccc(-c2nc(-c3ccco3)no2)cc1[N+](=O)[O-]	x	-26%	x	x	-3%	x
CC1Cc2ccccc2N1C(=O)CSc1ncc(-c2ccc(F)cc2)n1C (stereo unspecified)	0%	u	u	-3%	u	-77*
CCCCn1c(=S)[nH]c2cc(S(=O)(=O)N3CCOCC3)ccc21	-5%	u	0%	2%	u	0
O=C(Oc1c(Cl)cc(Cl)c2cccnc12)N1CCCCC1	-1%	-29%	u	-8%	-30%	5
CCCCNC(=O)COC(=O)c1ccc(Cl)c(S(=O)(=O)N2CCCC2)c1	-2%	-1%	u	-2%	-2%	12
O=C(C[C@H]1C/C=C\C[C@H](Cc2ccc(F)cc2)C(=O)O[C@@H](c2ccccc2)CNC1=O)N[C@H](CO)Cc1ccccc1	-20%	10µM*	u	-4%	u	-8
O=C(O)C=C(Br)Br	8%	2%	-6%	7%	16%	-7
O=C(CCN1C(=O)C2C3C=CC(C4CC34)C2C1=O)Oc1cccc2cccnc12 (stereo unspecified)	2µM*	3.3µM*	2%	1.3µM*	5.2µM*	31
COc1ccc(-n2nc(C(=O)NCC(=O)NCCC3=CCCCC3)c3ccccc3c2=O)cc1OC	-16%	18µM*	9.2µM*	-5%	-22%	-19
COCCCn1c(C(=O)Nc2ccc3c(c2)OCO3)cc2c(=O)n3cccc(C)c3nc21	8%	12µM*	x	14%	u	-3
c1ccc2c(c1)c1c(c3ccccc32)CN2CCCC2C1 (stereo unspecified)	u	8.2µM*	x	23µM*	5.2µM*	-97*
CC1CCCC(C)N1C(=O)COC(=O)CSc1ccc(C(N)=O)cc1[N+](=O)[O-] (stereo unspecified)	-2%	-15%	6%	4%	9%	5
COc1ccc(OC)c(S(=O)(=O)N(C)CC(=O)Nc2ccccc2OC)c1	20%	u	x	4%	-6%	5
N#CC1=C2SC=C(c3ccc(Br)cc3)N2CCCC1=O	-28%	23µM*	u	-3%	u	-12
CCC1(C)Cc2c(sc3nnn(CC(=O)Nc4ccccc4)c(=O)c23)CO1 (stereo unspecified)	-9%	-15%	u	-17%	-16%	4
O=C(Nc1ccc2c(c1)OCO2)c1ccc(NC2CC2)c([N+](=O)[O-])c1	u	21µM*	-22%	-24%	21µM*	-5
CCC1(C)Cc2c(sc3nnn(Cc4ccccc4Cl)c(=O)c23)CO1 (stereo unspecified)	11%	16µM*	u	-3%	u	-20
CC(C)(C)c1ccc(Cn2c(Cc3ccccc3)nc3ccccc32)cc1	x	6.5µM*	x	x	7.3µM*	x
